This is a sample that favours compounds with a hit; in the whole collection about 19% have one here.
DT40 TDP1 no CPT – qHTS for Inhibitors of human tyrosyl-DNA phosphodiesterase 1 (TDP1): qHTS in cells in absence of CPT. DT40 Tdp1-/- hTDP1 cells, no CPT, ATP luminescence, 48 h. Potency, µM (highest dose often 46.2 µM), actives largely listed as inhibitors. 420,000 compounds, 15% hits. AID 686978, 2013; further: nearly all actives have a fitted effect of over 55% in size
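Growth of hTDP1-complemented DT40 Tdp1-knockout cells is measured by ATP luminescence after at least 48 hr compound exposure at 37 °C, with DMSO substituting for the 20 nM CPT used in the parallel screen.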
DT40 TDP1 CPT – qHTS for Inhibitors of human tyrosyl-DNA phosphodiesterase 1 (TDP1): qHTS in cells in presence of CPT | Potency, µM (highest dose often 46.2 µM), actives largely listed as inhibitors | 420,000 compounds, 12% hits | AID 686979, 2013 | chicken DT40 Tdp1-/-;hTDP1 cells + 20 nM CPT, ATP luminescence, 48 h; further: nearly all actives have a fitted effect of over 55% in size
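Chicken DT40 Tdp1-/- cells stably complemented with human TDP1 were seeded at 400 cells/well in medium containing 20 nM camptothecin, exposed to pin-transferred compounds, and grown at 37 °C for at least 48 hr. Viability was read as ATP luminescence.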
IL-1B inflam inh – qHTS for Inhibitors of Inflammasome Signaling: IL-1-beta AlphaLISA Primary Screen; AID 743279, 2014; 360,000 compounds, 4.7% hits; THP-1 LPS/ATP IL-1B secretion, AlphaLISA, 16 h; stronger effect = lower value; activity change, % at 57.5 µM; in the data active means activity change below about -50%; inconclusive means mostly about -30% to -49%
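Secreted IL-1B measured by AlphaLISA bead assay after 16 h compound exposure of THP-1 cells; compounds (final up to 57.5 uM) added 1 h before LPS (250 ng/mL) and ATP (1.25 mM) stimulation; lower signal means less secretion.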
HT1080 IDH1KD tx – qHTS for induction of synthetic lethality in tumor cells producing 2HG: qHTS for the HT-1080-IDH1KD cell line. HT-1080 IDH1 knockdown viability, ATP luminescence, 48 h. Potency, µM (top dose mostly 46.1 µM), actives largely listed as cytotoxic. 360,000 compounds, 2% hits. AID 686971, 2013
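Cytotoxicity counter-line: IDH1KD HT-1080, 48 h, CellTiter-Glo. Curves classed by r2, magnitude and activity.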
HT1080-NT tox – qHTS for induction of synthetic lethality in tumor cells producing 2HG: qHTS for the HT-1080-NT fibrosarcoma cell line | HT-1080-NT fibrosarcoma viability, CellTiter-Glo ATP luminescence, 48 h | Potency, µM (doses to about 46.1 µM), usual class: cytotoxic | 360,000 compounds, 1.6% hits;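 further: NT is the 2HG producing partner of a matched IDH1 knockdown line; nearly all actives have a fitted effect of over 55% in size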
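Fibrosarcoma NT cells, 750 per well in 5% FBS RPMI, were exposed to compound for 48 hours. Viability: CellTiter-Glo luminescence.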
Each line names hits and unclear results; the compound was inactive in the other large screens; ! = not active in a repeat. Unless noted, the call rests on the fitted dose curve; in most records, active means well fitted curve in the direction sought with a large enough effect; inconclusive means small, poorly fitted or top-dose-only effect, or another doubt; inactive means no such curve, though single readings can be large; an effect the other way counts as inactive or inconclusive.

CCOC(=O)c1nnc(-c2ccccc2)nc1N1CCSCC1	DT40 TDP1 no CPT inconclusive
Cc1cc(C(=O)NNc2ccc(F)cc2F)no1	HT1080 IDH1KD tx 5.17µM, HT1080-NT tox 3.66µM
CNCCC(Oc1ccccc1OC)c1ccccc1 (centres undefined)	DT40 TDP1 no CPT 23.1µM!, DT40 TDP1 CPT 13µM!
Cn1cccc1C(=O)Nc1ccc(Cl)c(S(=O)(=O)N2CCCCC2)c1	DT40 TDP1 no CPT inconclusive, DT40 TDP1 CPT inconclusive
O=C1CCCC2=C1C(c1cccs1)Nc1ccc3ncccc3c12 (centres undefined)	DT40 TDP1 no CPT inconclusive, DT40 TDP1 CPT 16µM, HT1080 IDH1KD tx inconclusive, HT1080-NT tox inconclusive
Cc1ccc(N2CC(C(=O)Nc3cccc(C(=O)NC4CC4)c3)CC2=O)cc1 (centres undefined)	none
Cc1ccc(C2=NN(C(=O)CN3C(=O)c4ccccc4S3(=O)=O)C(c3ccco3)C2)cc1 (centres undefined)	DT40 TDP1 no CPT inconclusive, DT40 TDP1 CPT 13µM
Cc1ccc(C2=NN(C(=O)CCCC(=O)O)C(c3ccco3)C2)cc1 (centres undefined)	none
CC1(c2cccc(Br)c2)NC(=O)N(CC(=O)NC2CCCCC2)C1=O (centres undefined)	none
COC(=O)N1CCC2(CCN(Cc3ccc(C#N)cc3)CC2)CC1	DT40 TDP1 no CPT inconclusive, DT40 TDP1 CPT 1.6µM (no result: IL-1B inflam inh, HT1080 IDH1KD tx, HT1080-NT tox)
CC(C)CN(CCNC(=O)CN1C(=O)CSc2ccc(S(=O)(=O)N3CCOCC3)cc21)CC(C)C	DT40 TDP1 no CPT 21µM!, DT40 TDP1 CPT 18µM!
CCC(C(=O)NCCC(C)C)N(C(=O)Cn1nnc(-c2ccc(C)cc2)n1)c1cccc(O)c1 (centres undefined)	DT40 TDP1 no CPT 16.4µM, DT40 TDP1 CPT inconclusive (no result: IL-1B inflam inh, HT1080 IDH1KD tx, HT1080-NT tox)
CC(C)CNC(=S)N(CCN(C)C)Cc1cc2cc3c(cc2[nH]c1=O)OCO3	DT40 TDP1 no CPT 5.2µM, DT40 TDP1 CPT inconclusive, IL-1B inflam inh inconclusive
COc1ccccc1NC(=O)Nc1ccccc1C(N)=O	DT40 TDP1 CPT inconclusive
COc1ccccc1NC(=O)CCCCCN1C(=O)c2cccc([N+](=O)[O-])c2C1=O	DT40 TDP1 no CPT inconclusive
Nc1nc(N)nc(-c2cccc(Cl)c2)n1	DT40 TDP1 CPT inconclusive
COc1cccc2c(Nc3ccccc3C)cc(C)nc12	DT40 TDP1 no CPT 13µM, DT40 TDP1 CPT 18.4µM, IL-1B inflam inh -100.6, HT1080 IDH1KD tx inconclusive, HT1080-NT tox inconclusive
CC(=O)Nc1c(O)nc(SCC(=O)Nc2nnc(SCc3ccccc3)s2)[nH]c1=O	none
Cc1c(-c2nc(-c3cccnc3)no2)cccc1[N+](=O)[O-]	DT40 TDP1 no CPT 18.4µM, DT40 TDP1 CPT 18.4µM
CCOC(=O)CNC(=O)CSc1nc2cccnc2n1C	none
CCc1cc(-c2n[nH]c(C)c2-c2nc3ccccc3n2C)c(O)cc1O	DT40 TDP1 no CPT 18µM, DT40 TDP1 CPT inconclusive, IL-1B inflam inh inconclusive, HT1080 IDH1KD tx inconclusive, HT1080-NT tox inconclusive
CC(=O)c1ccc(Nc2nc3ccccc3nc2-n2nc(C)cc2C)cc1	none (no result: IL-1B inflam inh, HT1080 IDH1KD tx, HT1080-NT tox)
N#Cc1ccccc1Sc1ccccc1C(=O)N1CCOCC1	none
O=C(Nc1n[nH]c(=S)s1)c1ccc2ccccc2c1	none
CC(C)(C)c1cc(C(=O)Nc2ccc(F)cc2)n(Cc2ccc(F)cc2)n1	DT40 TDP1 no CPT 21µM, DT40 TDP1 CPT inconclusive, IL-1B inflam inh inconclusive, HT1080 IDH1KD tx inconclusive, HT1080-NT tox inconclusive
NC(N)=NS(=O)(=O)c1ccc(NC(=S)NC(=O)/C=C/c2ccc(F)cc2)cc1	none
CCN(C(=O)CSc1ccccn1)C1CCCCC1	DT40 TDP1 no CPT 15µM, DT40 TDP1 CPT 10µM
CCOC(=O)C1CCN(C(=O)CCc2c(C)nc3c(-c4ccc(F)cc4)c(C)nn3c2C)CC1	DT40 TDP1 no CPT inconclusive, DT40 TDP1 CPT 8.2µM
O=C(Nc1ccccc1OC(F)F)c1ccc(N2CCCC2=O)cc1	none
CC1(C)Cc2ccccc2C(NNC(=O)c2ccccc2)=N1	none
COc1ccc(C(=O)COC(=O)CCS(=O)(=O)c2ccc(C)cc2)c(OC)c1	none
CC1CCCN1c1ccnc2cc(Cl)ccc12 (centres undefined)	DT40 TDP1 no CPT 16µM, DT40 TDP1 CPT 29µM
CC1=CC(=O)OC1Cc1ccc2ccccc2n1 (centres undefined)	DT40 TDP1 no CPT inconclusive (no result: IL-1B inflam inh, HT1080 IDH1KD tx, HT1080-NT tox)
CCCC(=O)N(Cc1cc(=O)[nH]c2ccccc12)c1ccc(OC)cc1	none
COc1cccc(C(=O)Nc2c(C(N)=O)oc3ccccc23)c1	DT40 TDP1 no CPT 16µM, DT40 TDP1 CPT inconclusive
COCCNC(=O)CCc1c(C)nc2c(-c3ccc(F)cc3)c(C)nn2c1C	none
O=C(c1cccc(F)c1)N1CCC2(CCN(Cc3cc(C(F)(F)F)cc(C(F)(F)F)c3)CC2)CC1	DT40 TDP1 no CPT 18µM, DT40 TDP1 CPT inconclusive (no result: IL-1B inflam inh, HT1080 IDH1KD tx, HT1080-NT tox)
CN(C)c1ccccc1C(=O)N1CCCC(C(=O)c2ccc3ccccc3c2)C1 (centres undefined)	DT40 TDP1 no CPT 23µM, DT40 TDP1 CPT inconclusive
CCc1nc2ccc(C(=O)NCCOc3ccc(OC)cc3)cn2c1N(C)C(=O)Cc1ccccc1	DT40 TDP1 no CPT inconclusive, DT40 TDP1 CPT inconclusive
O=C1C(=Cc2ccc(Br)o2)C(=O)c2ccccc21	DT40 TDP1 no CPT inconclusive, DT40 TDP1 CPT 23.1µM
O=C(c1ccccc1)[C@@H]1O[C@H]1c1ccc(-c2ccccc2)cc1	DT40 TDP1 no CPT 4.22µM, DT40 TDP1 CPT 4.22µM (no result: IL-1B inflam inh, HT1080 IDH1KD tx, HT1080-NT tox)
CC(C(=O)OCC(=O)Nc1ccc(S(N)(=O)=O)cc1)N1C(=O)c2ccccc2C1=O (centres undefined)	none
O=C(N/N=C\c1cc([N+](=O)[O-])ccc1N1CCCC1)c1ccccn1	DT40 TDP1 CPT inconclusive
CC(C)C(=O)Nc1cccc(COc2ccc(CN(Cc3ccccc3)C(=O)OC(C)(C)C)cc2)c1	DT40 TDP1 no CPT 16µM, DT40 TDP1 CPT inconclusive
COc1cc2ccccc2cc1C(=O)N(CCN(C)C)c1nc2c(C)cccc2s1	DT40 TDP1 no CPT 23µM, DT40 TDP1 CPT 16µM, IL-1B inflam inh -61, HT1080 IDH1KD tx inconclusive, HT1080-NT tox inconclusive
CCOC(=O)c1cc2c(ccn2-c2ccc(F)cc2)n1CC(=O)N1CCN(C(=O)c2ccco2)CC1	DT40 TDP1 no CPT 12µM, DT40 TDP1 CPT inconclusive
O=C(NCc1ccc(Cl)c(Cl)c1)c1cc(C2CCCCN2C(=O)c2cccs2)on1 (centres undefined)	DT40 TDP1 no CPT 21µM, DT40 TDP1 CPT 15µM
COc1ccc(-n2c(SCC(=O)Nc3nccs3)nc3c(c2=O)SC(C)C3)cc1 (centres undefined)	DT40 TDP1 no CPT inconclusive, DT40 TDP1 CPT inconclusive

Source: PubChem BioAssay (National Center for Advancing Translational Sciences (NCATS))
